Among the data in PubChem BioAssay (Tox21) are Potency and max activation values, retold here.

Where “and” joins values, the source holds several entries; their conditions need not be identical. Equal values may be shown once. Records with an inconclusive call do not appear. Some structures have more than one record in an assay (separate samples or runs), and their calls can disagree. Calls of active or inactive are those of the source. Calls come from the whole dose curve; as a rule, active = well fitted curve in the direction sought with a large enough effect in the repeat runs; inconclusive = weak or mixed curves; inactive = no such curve, though single readings can be large; an effect the other way counts as inactive or inconclusive.

Test [1] can be described thus: Caspase-3/7 induction in HepG2 cells by small molecules, qHTS assay (AID 1346978). Note: nearly all actives have a fitted effect of over 15% in size. Note: potency is the fitted concentration of half-maximal effect. The procedure, abridged: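 Caspase-3/7 induction was measured by Caspase-Glo 3/7 luminescence (30 min, room temperature) after a 17 hr compound exposure of wild-type HepG2 cells seeded at 2,000 per well and pre-incubated 5 hr.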
A general note: Quantitative high-throughput screening tests each substance at several concentrations.

A short description of test [2]: Caspase-3/7 induction in CHO-K1 cells by small molecules, qHTS cell viability counter screen (AID 1346979). Note: nearly all actives have a fitted effect of over 35% in size. Note: potency is the fitted concentration of half-maximal effect. The procedure, abridged: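 Wild-type CHO-K1 cells were seeded at 1,500 per well, rested 5hr at 37 C, then exposed to compounds in DMSO. After 16hr, CellTiter-Fluor reagent was added and fluorescence read 1hr later as the viability measure.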
Test [3] is described as follows: Caspase-3/7 induction in CHO-K1 cells by small molecules, qHTS assay (AID 1346980). Note: nearly all actives have a fitted effect of over 15% in size. The procedure, abridged: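 Luminescent Caspase-Glo 3/7 read (30min, room temperature) quantified apoptosis induction. Cells were wild-type CHO-K1, treated with compound for 17hr at 37 C and 5% CO2.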
Test [4] can be described thus: Caspase-3/7 induction in HepG2 cells by small molecules, qHTS cell viability counter screen (AID 1346981). Note: nearly all actives have a fitted effect of over 30% in size. Note: potency is the fitted concentration of half-maximal effect. The procedure, abridged:
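CellTiter-Fluor fluorescence measured viability in the same wells used for Caspase-Glo 3/7. HepG2 (wild type) at 2,000 cells/well were pre-incubated 5 hr, dosed, and given reagent at 16 hr, with 1 hr further at 37C.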

Test [5] concerns the target Nuclear receptor subfamily 1 group I member 2 (Homo sapiens) (UniProt O75469). Nature of the test: Human pregnane X receptor (PXR) small molecule agonists, qHTS assay (AID 1346982). Note: nearly all actives have a fitted effect of over 35% in size. Note: potency is the fitted concentration of half-maximal effect. The procedure, abridged: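 Agonist mode: luminescence from ONE-Glo after 24 h compound exposure at 37C in HepG2 cells carrying hPXR-responsive CYP3A4 luciferase, plated in charcoal-stripped serum medium 5 h beforehand.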

Test [6] concerns the target Cytochrome P450 2D6 (Homo sapiens) (UniProt P10635). Nature of the test: Cytochrome P450 Family 2 Subfamily D Member 6 (CYP2D6) small molecule antagonists: luciferase reporter qHTS assay (AID 1671196). Note: nearly all actives have a fitted effect of over 50% in size. Note: potency is the fitted concentration of half-maximal effect. The procedure, abridged: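 CYP2D6 activity was followed as luminescence from its luciferin product after a 1 h NADPH-driven reaction at room temperature. Enzyme-substrate mix and compound were pre-incubated for 10 min, and the signal was read 20 min after adding detection reagent.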

Test [7] concerns the target Cytochrome P450 2C19 (Homo sapiens) (UniProt P33261). Nature of the test: Cytochrome P450 Family 2 Subfamily C Member 19 (CYP2C19) small molecule antagonists: luciferase reporter qHTS assay (AID 1671197). Note: nearly all actives have a fitted effect of over 65% in size. Note: potency is the fitted concentration of half-maximal effect. The procedure, abridged:
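Enzyme-substrate mix with proluciferin substrate (P450-Glo CYP2C19 system) preincubated with compounds 10 min at room temperature; NADPH regeneration solution added, 37C for 1 h; detection reagent stops reaction, luminescence read after 20 min. Ketoconazole positive control.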

For test [8], the target named is Cytochrome P450 2C9 (Homo sapiens) (UniProt P11712). Nature of the test: Cytochrome P450 Family 2 Subfamily C Member 9 (CYP2C9) small molecule antagonists: luciferase reporter qHTS assay (AID 1671198). Note: nearly all actives have a fitted effect of over 50% in size. Note: potency is the fitted concentration of half-maximal effect. The procedure, abridged:
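Enzyme-substrate mix preincubated with compound 10 min at room temperature; reaction started with NADPH regeneration solution, 1 h 37C. Luminescent luciferin product read after 20 min detection reagent.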

Test [9] has as its target Cytochrome P450 1A2 (Homo sapiens) (UniProt P05177). Nature of the test: Cytochrome P450 Family 1 Subfamily A Member 2 (CYP1A2) small molecule antagonists: luciferase reporter qHTS assay (AID 1671199). Note: nearly all actives have a fitted effect of over 50% in size. Note: potency is the fitted concentration of half-maximal effect. The procedure, abridged: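 Luminescence from luciferin formed by CYP1A2 from a proluciferin substrate, read 20 min after detection reagent. Compound was pre-incubated 10 min with enzyme-substrate, and reaction started with NADPH regeneration solution for 1 h at room temperature; furafylline control.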

The target of test [10] is Voltage-gated inwardly rectifying potassium channel KCNH2 (Homo sapiens) (UniProt Q12809). Nature of the test: Human Ether-a-go-go-Related Gene (hERG) channel small molecule antagonists: fluorescence cell-based qHTS assay (AID 1671200).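 Note: hERG-expressing U2OS cells given a thallium stimulus after FluxOR II dye loading; series mostly up to about 77 µM; nearly all actives have a fitted effect of over 50% in size.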 In outline: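 U2OS cells expressing the channel were plated at 1000 cells/well, incubated overnight at 37 C, then loaded with FluxOR II thallium-sensitive dye for 1 h at room temperature in the dark, with a further 10 min at room temperature before stimulation.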
(In general: The hERG channel carries a current that helps repolarise heart muscle cells.)

The target of test [11] is Cytochrome P450 3A4 (Homo sapiens) (UniProt P08684). Nature of the test: Cytochrome P450 Family 3 Subfamily A Member 4 (CYP3A4) small molecule antagonists: luciferase reporter qHTS assay (AID 1671201). Note: nearly all actives have a fitted effect of over 50% in size. Note: potency is the fitted concentration of half-maximal effect. The procedure, abridged: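 P450-Glo CYP3A4 system with proluciferin substrate; compounds preincubated 10 min RT with enzyme-substrate mix, then NADPH regeneration added for 1 h RT. Detection reagent 20 min, luminescence read as relative luminescence units.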

The target of test [12] is Nuclear receptor subfamily 1 group I member 2 (Rattus norvegicus) (UniProt Q9R1A7). Nature of the test: Rat pregnane X receptor (rPXR) activation by small molecules, qHTS assay (AID 1346983). Note: nearly all actives have a fitted effect of over 20% in size. To be noted: rPXR luciferase reporter cells, One-Glo luminescence, 24 h; max activation: stronger effect = higher value. The procedure, abridged: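 Luminescent readout (One-Glo luciferase, 30 min room temperature) followed 24 hr compound treatment at 37 C of rPXR cells plated 2,000 per well and preincubated 5hr; qHTS format with compounds delivered in DMSO.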

Test [13] deals with Nuclear receptor subfamily 1 group I member 2 (Homo sapiens) (UniProt O75469). Nature of the test: CYP3A4 induction through human pregnane X receptor (PXR) by small molecules, qHTS assay (AID 1346984). Note: nearly all actives have a fitted effect of over 40% in size. In outline: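 Read-out is luminescence after One-Glo addition, following a 3 hr, 37C incubation with Luciferin-IPA CYP3A4 substrate (3uM final). Before that, compounds were on DPX-2 cells (HepG2 co-transfected with PXR element plus CYP3A4-promoter luciferase) for 24 hr at 37C.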

Test [14] shares this target. Nature of the test: Human pregnane X receptor (PXR) activation by small molecules, qHTS assay (AID 1346985). Note: nearly all actives have a fitted effect of over 40% in size. In outline:
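DPX-2 cells (HepG2 co-transfected with a PXR response element and a CYP3A4-promoter luciferase construct) were seeded at 2,000 per well, rested 5 hr at 37C, then exposed to DMSO-dissolved compounds for 24 hr. Activation was read as luciferase luminescence.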
% is set by controls: 0 for no effect and ±100 for the full control effect.

Cytochrome P450 3A4 (Homo sapiens), sequence (P08684 whole entry, looked up): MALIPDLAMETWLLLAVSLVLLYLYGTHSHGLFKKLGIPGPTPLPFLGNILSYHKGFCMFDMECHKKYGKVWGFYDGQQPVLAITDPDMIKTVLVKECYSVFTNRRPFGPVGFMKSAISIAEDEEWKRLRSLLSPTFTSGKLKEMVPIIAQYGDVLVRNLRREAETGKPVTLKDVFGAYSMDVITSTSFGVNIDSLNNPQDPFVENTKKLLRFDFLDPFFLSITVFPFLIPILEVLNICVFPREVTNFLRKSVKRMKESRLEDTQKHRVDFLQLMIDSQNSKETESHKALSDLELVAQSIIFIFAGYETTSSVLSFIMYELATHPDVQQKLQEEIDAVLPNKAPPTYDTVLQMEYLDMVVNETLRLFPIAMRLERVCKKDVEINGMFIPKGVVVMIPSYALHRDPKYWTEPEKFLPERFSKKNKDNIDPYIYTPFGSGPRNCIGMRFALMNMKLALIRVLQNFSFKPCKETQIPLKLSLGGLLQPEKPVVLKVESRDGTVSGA
Cytochrome P450 2D6 (Homo sapiens), sequence (P10635 whole entry, looked up): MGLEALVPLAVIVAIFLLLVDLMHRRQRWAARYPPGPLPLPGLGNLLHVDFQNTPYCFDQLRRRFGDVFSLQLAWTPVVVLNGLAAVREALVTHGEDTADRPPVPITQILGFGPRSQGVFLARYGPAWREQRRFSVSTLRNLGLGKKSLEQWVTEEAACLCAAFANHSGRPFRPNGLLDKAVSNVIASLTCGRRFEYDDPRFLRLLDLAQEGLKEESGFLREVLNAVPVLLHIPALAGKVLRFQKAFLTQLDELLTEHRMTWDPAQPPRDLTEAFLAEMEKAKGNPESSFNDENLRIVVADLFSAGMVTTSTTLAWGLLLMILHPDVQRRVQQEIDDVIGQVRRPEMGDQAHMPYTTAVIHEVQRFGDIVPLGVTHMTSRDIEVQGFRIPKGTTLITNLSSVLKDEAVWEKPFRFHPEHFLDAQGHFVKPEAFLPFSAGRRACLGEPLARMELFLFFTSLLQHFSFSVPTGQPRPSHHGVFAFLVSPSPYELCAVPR
Nuclear receptor subfamily 1 group I member 2 (Rattus norvegicus), sequence (Q9R1A7 whole entry, looked up): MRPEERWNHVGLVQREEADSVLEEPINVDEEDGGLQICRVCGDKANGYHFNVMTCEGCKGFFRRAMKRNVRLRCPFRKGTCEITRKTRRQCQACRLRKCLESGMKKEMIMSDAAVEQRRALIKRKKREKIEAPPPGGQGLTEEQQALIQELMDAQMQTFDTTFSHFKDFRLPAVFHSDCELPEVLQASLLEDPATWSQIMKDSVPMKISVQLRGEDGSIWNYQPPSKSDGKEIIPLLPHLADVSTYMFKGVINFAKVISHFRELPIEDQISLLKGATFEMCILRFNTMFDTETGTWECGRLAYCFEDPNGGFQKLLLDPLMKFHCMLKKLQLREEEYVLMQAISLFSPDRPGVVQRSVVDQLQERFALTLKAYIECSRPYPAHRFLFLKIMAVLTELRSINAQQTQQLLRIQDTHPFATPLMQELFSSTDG
Cytochrome P450 2C19 (Homo sapiens), sequence (P33261 whole entry, looked up): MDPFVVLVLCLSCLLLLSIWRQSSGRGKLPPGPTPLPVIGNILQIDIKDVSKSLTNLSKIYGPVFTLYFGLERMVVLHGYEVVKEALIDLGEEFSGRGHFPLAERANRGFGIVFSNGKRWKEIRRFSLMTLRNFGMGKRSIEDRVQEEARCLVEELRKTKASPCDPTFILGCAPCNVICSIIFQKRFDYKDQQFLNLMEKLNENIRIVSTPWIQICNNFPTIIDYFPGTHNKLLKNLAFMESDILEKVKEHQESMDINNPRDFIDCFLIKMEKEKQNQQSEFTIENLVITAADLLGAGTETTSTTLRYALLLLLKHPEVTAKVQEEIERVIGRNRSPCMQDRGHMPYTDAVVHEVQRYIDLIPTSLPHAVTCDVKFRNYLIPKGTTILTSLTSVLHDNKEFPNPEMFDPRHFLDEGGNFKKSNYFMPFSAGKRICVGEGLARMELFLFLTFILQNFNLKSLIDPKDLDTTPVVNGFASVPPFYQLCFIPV
Nuclear receptor subfamily 1 group I member 2 (Homo sapiens), sequence (O75469 whole entry, looked up): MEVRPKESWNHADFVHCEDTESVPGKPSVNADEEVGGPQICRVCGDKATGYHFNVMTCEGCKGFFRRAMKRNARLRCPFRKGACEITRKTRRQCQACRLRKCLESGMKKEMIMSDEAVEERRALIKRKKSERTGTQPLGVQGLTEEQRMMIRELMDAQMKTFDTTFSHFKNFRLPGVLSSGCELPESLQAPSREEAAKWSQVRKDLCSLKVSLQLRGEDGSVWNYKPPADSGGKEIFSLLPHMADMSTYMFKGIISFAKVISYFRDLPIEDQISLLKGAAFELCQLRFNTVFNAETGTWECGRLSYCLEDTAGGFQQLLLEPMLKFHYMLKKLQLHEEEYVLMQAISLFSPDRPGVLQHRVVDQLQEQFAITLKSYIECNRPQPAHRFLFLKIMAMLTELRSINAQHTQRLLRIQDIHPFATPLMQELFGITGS
Voltage-gated inwardly rectifying potassium channel KCNH2 (Homo sapiens), sequence (Q12809 whole entry, looked up): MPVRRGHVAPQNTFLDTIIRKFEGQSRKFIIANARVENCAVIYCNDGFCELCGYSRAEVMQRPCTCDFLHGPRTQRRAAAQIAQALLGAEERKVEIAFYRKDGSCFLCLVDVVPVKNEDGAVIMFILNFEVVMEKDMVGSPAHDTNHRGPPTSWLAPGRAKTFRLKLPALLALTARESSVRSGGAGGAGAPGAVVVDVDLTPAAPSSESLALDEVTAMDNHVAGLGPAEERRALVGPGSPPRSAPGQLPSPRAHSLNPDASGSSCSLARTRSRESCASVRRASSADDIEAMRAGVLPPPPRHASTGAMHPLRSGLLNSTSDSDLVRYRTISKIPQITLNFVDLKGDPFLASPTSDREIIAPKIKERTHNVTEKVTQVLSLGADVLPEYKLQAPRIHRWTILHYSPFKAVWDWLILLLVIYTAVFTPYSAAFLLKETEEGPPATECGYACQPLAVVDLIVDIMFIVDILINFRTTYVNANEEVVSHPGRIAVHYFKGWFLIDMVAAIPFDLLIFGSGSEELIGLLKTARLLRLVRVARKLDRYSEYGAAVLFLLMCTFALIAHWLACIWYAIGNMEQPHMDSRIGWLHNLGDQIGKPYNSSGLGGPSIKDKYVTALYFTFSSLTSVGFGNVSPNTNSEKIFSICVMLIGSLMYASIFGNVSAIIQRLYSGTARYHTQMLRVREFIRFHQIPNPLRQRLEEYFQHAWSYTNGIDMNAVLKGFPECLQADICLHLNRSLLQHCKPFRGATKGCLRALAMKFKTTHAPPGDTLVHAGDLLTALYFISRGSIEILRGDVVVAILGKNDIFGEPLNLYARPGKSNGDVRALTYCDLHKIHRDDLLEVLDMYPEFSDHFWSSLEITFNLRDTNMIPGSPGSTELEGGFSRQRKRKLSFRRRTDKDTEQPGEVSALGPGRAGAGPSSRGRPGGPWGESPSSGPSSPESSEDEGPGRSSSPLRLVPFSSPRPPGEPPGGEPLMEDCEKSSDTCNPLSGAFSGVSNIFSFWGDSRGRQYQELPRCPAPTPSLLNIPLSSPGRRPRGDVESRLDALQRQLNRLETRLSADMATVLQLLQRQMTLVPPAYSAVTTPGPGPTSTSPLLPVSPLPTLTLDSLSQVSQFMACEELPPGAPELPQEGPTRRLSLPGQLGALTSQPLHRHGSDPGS
Cytochrome P450 1A2 (Homo sapiens), sequence (P05177 whole entry, looked up): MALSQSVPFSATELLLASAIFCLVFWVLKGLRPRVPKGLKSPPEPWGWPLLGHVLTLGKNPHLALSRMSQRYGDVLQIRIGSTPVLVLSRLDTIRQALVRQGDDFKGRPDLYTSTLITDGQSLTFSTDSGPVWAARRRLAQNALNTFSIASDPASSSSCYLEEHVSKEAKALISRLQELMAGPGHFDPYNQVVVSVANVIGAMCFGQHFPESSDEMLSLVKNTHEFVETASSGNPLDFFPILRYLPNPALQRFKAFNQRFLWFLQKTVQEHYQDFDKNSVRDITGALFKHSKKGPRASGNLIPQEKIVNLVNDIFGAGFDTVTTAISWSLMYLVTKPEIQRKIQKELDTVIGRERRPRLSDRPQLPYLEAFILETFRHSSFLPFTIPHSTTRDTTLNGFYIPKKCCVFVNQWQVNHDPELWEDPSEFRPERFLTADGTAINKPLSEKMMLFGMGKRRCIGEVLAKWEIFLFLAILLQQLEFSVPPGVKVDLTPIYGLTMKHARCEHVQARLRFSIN
Cytochrome P450 2C9 (Homo sapiens), sequence (P11712 whole entry, looked up): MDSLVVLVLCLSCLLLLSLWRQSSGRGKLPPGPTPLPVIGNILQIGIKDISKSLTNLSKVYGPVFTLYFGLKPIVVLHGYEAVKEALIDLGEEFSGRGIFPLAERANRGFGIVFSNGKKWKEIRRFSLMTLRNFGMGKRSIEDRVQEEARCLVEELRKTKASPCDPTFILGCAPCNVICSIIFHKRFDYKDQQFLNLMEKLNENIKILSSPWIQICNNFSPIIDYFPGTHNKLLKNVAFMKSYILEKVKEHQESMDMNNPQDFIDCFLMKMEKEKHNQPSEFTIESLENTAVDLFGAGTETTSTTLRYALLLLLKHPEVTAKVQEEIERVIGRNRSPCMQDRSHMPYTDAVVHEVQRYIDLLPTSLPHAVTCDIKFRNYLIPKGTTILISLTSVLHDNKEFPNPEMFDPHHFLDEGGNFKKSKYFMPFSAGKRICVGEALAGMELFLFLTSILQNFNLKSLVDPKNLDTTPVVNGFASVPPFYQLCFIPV

On to `Cc1ccc(C(C)(C)C)cc1`, for which the Potency result in test [1], in [2], in test [3], in test [4], in test [5] and in test [6] was “inactive” throughout. In addition, the Potency result in test [7], in test [8], in test [9], in test [10] and in test [11] was “inactive” each time.

With `CC(=O)OC(C)C`, the Potency result in test [1], in test [2], in test [3], in test [4], in [5] and in test [6] was “inactive” each time. Moreover, the Potency result in test [7], in test [8], in [9], in test [10] and in [11] was “inactive” throughout.

`C[N+](C)(C)CCO`: the Potency entry in test [1], in test [2], in test [3], in test [4], in test [5] and in test [7] was “inactive” throughout. Besides, the Potency result in test [8] and in [10] was “inactive” in each case.

Regarding `CC(=O)Oc1ccc(C(c2ccc(OC(C)=O)cc2)c2ccccn2)cc1`, the Potency entry in [1], in [2], in test [3], in test [4], in test [9] and in test [10] was “inactive” throughout. Further, the Potency entry in test [11] was “inactive”. The Potency in [5] was 54.2 µM (active) and inactive; in test [6], 35.4 µM (active) and inactive; in test [7], 7.92 µM (active) and 24.5 µM (active); in test [8], 7.06 µM (active) and 12.3 µM (active).

On to `Nc1ccc(N)c(Cl)c1`, for which the Potency entry in [1], in [3] and in test [10] was “inactive” in each case. Further, the Potency in test [2] was 61 µM (active) and 54.5 µM (active); in test [4] it was 68.5 µM (active); in test [5] it was 21.6 µM (active) and 48.6 µM (active); in test [7], 3.17 µM (active) and 5.03 µM (active); in test [8] it was 8.92 µM (active) and 8.94 µM (active); in [9] it was 39.8 µM (active) and 35.6 µM (active). Moreover, in test [11], the Potency was 2.51 µM (active) and 5.64 µM (active).

Regarding `CCc1cccc2c3c([nH]c12)C(CC)(CC(=O)O)OCC3` (stereo unspecified), the Potency result in [1], in test [2], in test [3], in [4], in test [5] and in [13] was “inactive” throughout. The Potency result in test [14], in test [9], in [10] and in [11] was “inactive” in each case. For the same compound, the max activation in test [12] was 1.85% (inactive). Further, the Potency was 20 µM (active) and inactive in [6]; 39.8 µM (active) in test [7]; 31.6 µM (active) and 34.7 µM (active) in test [8].

With `C=C[C@H]1CN2CC[C@H]1C[C@@H]2[C@@H](O)c1ccnc2ccc(OC)cc12`, the Potency result in test [1], in [2], in [3], in test [4] and in test [9] was “inactive” throughout. For the same compound, in test [12], the max activation was -2.45% (inactive).

Consider `C=CN1CCCC1=O`, for which the Potency entry in test [1], in test [2], in test [3], in test [4], in test [5] and in [7] was “inactive” in each case. For the same compound, the Potency entry in [8], in test [9], in test [10] and in test [11] was “inactive” throughout.

Turning to `NC[C@H](O)c1ccc(O)c(O)c1`, the Potency entry in test [1], in [2], in [3], in test [4], in test [5] and in [13] was “inactive” in each case. Further, the Potency result in test [14], in test [9], in [10] and in test [11] was “inactive” throughout. The max activation in test [12] was -0.838% (inactive).

`C/C=C/C(=O)N(CC)c1ccccc1C`: the Potency entry in test [1], in test [2], in test [3], in test [4], in test [5] and in test [13] was “inactive” each time. The Potency entry in [6], in test [10] and in test [11] was “inactive” in each case. Further, the max activation in [12] is -1.94% (inactive). The Potency was 44.8 µM (active) and 17.4 µM (active) in test [7]; 39.9 µM (active) in test [8]; 31.7 µM (active) and inactive in test [9].

Regarding `CC(=O)Nc1ccc2c(c1)Cc1cc(NC(C)=O)ccc1-2`, the Potency result in test [1], in test [2], in test [3], in test [4], in [7] and in [8] was “inactive” throughout. Moreover, the Potency entry in test [9], in [10] and in test [11] was “inactive” throughout. Moreover, in test [5], the Potency is 17.2 µM (active) and 7.7 µM (active).

As to `CC1(C)OC(=O)NC1=O`, the Potency entry in [1], in test [2], in [3], in [4], in test [6] and in [7] was “inactive” in each case. Moreover, the Potency result in [8], in [9] and in test [10] was “inactive” each time.

With `C[C@]12CC[C@@H]3c4ccc(O)cc4CC[C@H]3[C@@H]1CC[C@H]2O`, the Potency was 11.1 µM (active) in [1]; 49.4 µM (active) and 54.5 µM (active) in test [2]; 4.06 µM (active) and 17.8 µM (active) in test [7]; 11.4 µM (active) and inactive in [8]. The Potency result in test [3], in test [4] and in [11] was “inactive” each time.

In the case of `COCCOCCOCCO`, the Potency entry in [1], in test [2], in [3], in test [4], in test [5] and in test [6] was “inactive” throughout. Besides, the Potency result in test [7], in test [8], in test [9], in test [10] and in test [11] was “inactive” throughout.

Consider `COc1ccc(-c2coc3cc(O)cc(O)c3c2=O)cc1`, for which the Potency entry in test [1], in [3] and in [10] was “inactive” in each case. Besides, the Potency in test [2] was 69.1 µM (active); in test [5], 30.9 µM (active) and 30.6 µM (active); in test [6], 45.2 µM (active); in test [7], 20.2 µM (active) and 28.3 µM (active); in test [9] it was 32 µM (active) and 35.6 µM (active); in test [11], 20.2 µM (active) and 35.6 µM (active).
